# Test results as given in ChEMBL document CHEMBL2218924, “A broad activity screen in support of a chemogenomic map for kinase signalling research and drug discovery” (Biochem J, 2013).
# Legend:
# [1] = biological target: Serine/threonine-protein kinase SIK1 (Homo sapiens) (UniProt P57059); conditions: at 10 µM
# [2] = biological target: SRSF protein kinase 1 (Homo sapiens) (UniProt Q96SB4); conditions: at 1 µM
# [3] = biological target: SRSF protein kinase 1 (Homo sapiens) (UniProt Q96SB4); conditions: at 10 µM
# [4] = biological target: SRSF protein kinase 2 (Homo sapiens) (UniProt P78362); conditions: at 1 µM
# Sequence of SRSF protein kinase 2 (Homo sapiens) (P78362 whole entry, looked up): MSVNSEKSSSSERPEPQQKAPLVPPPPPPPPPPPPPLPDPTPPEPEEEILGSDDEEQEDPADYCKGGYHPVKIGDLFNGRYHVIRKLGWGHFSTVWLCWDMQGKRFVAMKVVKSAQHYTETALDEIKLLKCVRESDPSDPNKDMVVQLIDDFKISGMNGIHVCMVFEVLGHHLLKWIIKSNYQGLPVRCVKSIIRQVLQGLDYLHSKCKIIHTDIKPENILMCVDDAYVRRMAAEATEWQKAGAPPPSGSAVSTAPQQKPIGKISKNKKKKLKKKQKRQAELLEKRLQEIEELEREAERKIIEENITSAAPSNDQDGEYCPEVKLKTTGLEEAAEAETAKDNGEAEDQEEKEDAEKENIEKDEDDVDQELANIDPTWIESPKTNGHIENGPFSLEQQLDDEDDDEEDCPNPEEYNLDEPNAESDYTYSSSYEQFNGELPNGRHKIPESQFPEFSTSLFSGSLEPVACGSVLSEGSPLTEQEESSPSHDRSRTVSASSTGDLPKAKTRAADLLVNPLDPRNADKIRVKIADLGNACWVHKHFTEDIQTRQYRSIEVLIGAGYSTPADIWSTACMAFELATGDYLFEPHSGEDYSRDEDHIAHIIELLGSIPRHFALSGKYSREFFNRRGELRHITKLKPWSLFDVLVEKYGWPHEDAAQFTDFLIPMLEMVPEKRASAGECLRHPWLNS
# [5] = biological target: SRSF protein kinase 2 (Homo sapiens) (UniProt P78362); conditions: at 10 µM
# [6] = biological target: Serine/threonine-protein kinase 33 (Homo sapiens) (UniProt Q9BYT3); conditions: at 1 µM
# Sequence of Serine/threonine-protein kinase 33 (Homo sapiens) (Q9BYT3 whole entry, looked up): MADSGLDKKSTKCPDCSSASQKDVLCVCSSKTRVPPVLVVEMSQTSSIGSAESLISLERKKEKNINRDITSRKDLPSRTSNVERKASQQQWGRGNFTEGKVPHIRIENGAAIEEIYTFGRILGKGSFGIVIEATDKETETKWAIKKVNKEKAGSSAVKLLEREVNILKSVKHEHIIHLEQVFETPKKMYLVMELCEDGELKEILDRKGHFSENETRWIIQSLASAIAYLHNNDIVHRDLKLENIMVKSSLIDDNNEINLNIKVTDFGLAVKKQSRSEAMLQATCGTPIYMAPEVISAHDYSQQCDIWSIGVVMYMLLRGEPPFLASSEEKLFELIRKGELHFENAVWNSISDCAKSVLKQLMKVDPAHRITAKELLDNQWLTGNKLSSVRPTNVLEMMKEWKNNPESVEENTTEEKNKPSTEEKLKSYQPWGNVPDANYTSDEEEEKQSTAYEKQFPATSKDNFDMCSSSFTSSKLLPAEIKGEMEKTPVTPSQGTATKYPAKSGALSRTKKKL
# [7] = biological target: Serine/threonine-protein kinase 33 (Homo sapiens) (UniProt Q9BYT3); conditions: at 10 µM
# [8] = biological target: Serine/threonine-protein kinase PLK2 (Homo sapiens) (UniProt Q9NYY3); conditions: at 1 µM
# Sequence of Serine/threonine-protein kinase PLK2 (Homo sapiens) (Q9NYY3 whole entry, looked up): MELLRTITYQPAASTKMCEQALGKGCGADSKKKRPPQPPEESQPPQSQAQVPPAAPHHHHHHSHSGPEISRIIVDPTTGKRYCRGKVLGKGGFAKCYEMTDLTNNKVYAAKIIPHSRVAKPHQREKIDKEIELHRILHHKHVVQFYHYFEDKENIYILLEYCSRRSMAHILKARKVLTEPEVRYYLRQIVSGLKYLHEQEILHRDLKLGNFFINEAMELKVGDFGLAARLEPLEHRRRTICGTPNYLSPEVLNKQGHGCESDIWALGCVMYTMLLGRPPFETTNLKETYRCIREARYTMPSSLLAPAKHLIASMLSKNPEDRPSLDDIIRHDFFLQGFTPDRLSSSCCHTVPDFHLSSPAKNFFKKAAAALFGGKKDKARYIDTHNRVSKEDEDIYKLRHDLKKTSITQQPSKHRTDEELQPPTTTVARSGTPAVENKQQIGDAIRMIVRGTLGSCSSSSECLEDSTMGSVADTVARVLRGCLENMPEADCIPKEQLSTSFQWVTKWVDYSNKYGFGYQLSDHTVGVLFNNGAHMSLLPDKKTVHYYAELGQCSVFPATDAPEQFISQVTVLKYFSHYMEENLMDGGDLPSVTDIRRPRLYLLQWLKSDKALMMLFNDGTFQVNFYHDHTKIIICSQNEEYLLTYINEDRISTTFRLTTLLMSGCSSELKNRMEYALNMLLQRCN
# [9] = biological target: Serine/threonine-protein kinase PLK2 (Homo sapiens) (UniProt Q9NYY3); conditions: at 10 µM
# [10] = biological target: Tyrosine-protein kinase SYK (Homo sapiens) (UniProt P43405); conditions: at 1 µM
# Sequence of Serine/threonine-protein kinase SIK1 (Homo sapiens) (P57059 whole entry): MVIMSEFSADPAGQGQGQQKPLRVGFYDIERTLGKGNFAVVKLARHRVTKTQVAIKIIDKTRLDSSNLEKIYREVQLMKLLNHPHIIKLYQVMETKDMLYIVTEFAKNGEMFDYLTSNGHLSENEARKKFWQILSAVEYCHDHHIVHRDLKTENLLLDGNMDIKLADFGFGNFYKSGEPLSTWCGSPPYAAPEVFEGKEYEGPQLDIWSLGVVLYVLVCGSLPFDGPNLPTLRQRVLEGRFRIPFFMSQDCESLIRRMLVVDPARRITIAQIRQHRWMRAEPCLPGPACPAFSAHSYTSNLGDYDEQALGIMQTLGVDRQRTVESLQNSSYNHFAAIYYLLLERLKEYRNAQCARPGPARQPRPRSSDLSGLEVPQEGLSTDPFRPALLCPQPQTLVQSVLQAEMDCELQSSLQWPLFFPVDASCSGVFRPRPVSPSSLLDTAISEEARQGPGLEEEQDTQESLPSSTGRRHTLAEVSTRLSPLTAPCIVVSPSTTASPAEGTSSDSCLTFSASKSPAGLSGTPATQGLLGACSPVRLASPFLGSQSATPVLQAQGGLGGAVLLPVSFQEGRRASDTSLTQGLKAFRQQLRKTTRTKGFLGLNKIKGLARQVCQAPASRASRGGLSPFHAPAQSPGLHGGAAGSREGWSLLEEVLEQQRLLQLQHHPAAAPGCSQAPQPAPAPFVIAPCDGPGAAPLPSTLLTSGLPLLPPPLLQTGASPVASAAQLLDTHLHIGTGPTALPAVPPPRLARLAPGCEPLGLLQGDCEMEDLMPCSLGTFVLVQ
# Sequence of SRSF protein kinase 1 (Homo sapiens) (Q96SB4 whole entry): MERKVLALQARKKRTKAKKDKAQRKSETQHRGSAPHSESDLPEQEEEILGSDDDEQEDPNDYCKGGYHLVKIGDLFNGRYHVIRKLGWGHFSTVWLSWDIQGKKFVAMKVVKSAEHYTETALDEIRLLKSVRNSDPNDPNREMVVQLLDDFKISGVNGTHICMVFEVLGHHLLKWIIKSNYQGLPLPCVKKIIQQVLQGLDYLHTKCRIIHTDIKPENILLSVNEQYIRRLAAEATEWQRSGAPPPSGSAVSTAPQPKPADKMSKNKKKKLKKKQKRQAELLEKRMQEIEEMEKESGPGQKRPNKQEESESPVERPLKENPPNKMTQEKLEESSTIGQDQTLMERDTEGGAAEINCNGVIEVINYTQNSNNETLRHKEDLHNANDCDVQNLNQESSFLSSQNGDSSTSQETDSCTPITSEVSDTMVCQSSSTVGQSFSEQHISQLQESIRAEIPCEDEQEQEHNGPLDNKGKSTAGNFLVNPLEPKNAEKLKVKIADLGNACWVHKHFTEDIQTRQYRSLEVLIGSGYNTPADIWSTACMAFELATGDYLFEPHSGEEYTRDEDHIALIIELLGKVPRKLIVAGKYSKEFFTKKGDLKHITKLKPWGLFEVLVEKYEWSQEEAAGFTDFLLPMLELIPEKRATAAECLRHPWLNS
Compound,residual activity [1] [%],residual activity [2] [%],residual activity [3] [%],residual activity [4] [%],residual activity [5] [%],residual activity [6] [%],residual activity [7] [%],residual activity [8] [%],residual activity [9] [%],residual activity [10] [%]
O=C1NC(=O)c2c1c1c3ccccc3[nH]c1n1cncc21,44,91,76,103,72,79,70,38,38,60
Nc1ncnc2[nH]nc(Nc3ccc(F)cc3)c12,6,95,79,104,–,100,94,102,95,91
O=C1NC(=O)C(c2c[nH]c3ccccc23)=C1c1c[nH]c2ccccc12,7,63,6,74,22,–,71,–,–,120
O=C1Cc2c([nH]c3ccc([N+](=O)[O-])cc23)-c2ccccc2N1,68,105,–,–,–,–,–,–,–,–
O=C(c1cc2cc(O)ccc2[nH]1)c1cc2cc(O)ccc2[nH]1,8,81,79,–,71,83,62,–,78,82
COc1ccc2c(c1)c(C1=C(c3c[nH]c4ccccc34)C(=O)NC1=O)cn2CCCN(C)C,34,97,56,–,–,71,22,–,–,113
Nc1nc(Nc2ccc(S(N)(=O)=O)cc2)nn1C(=O)c1c(F)cccc1F,6,56,7,–,–,–,76,96,60,47
CCCCc1c(-c2ccc(OC)cc2)[nH]c2nccnc12,78,118,106,90,84,106,–,–,–,37
COc1cc2nccc(Oc3ccc(NC(=S)NC(=O)c4ccccc4C)cc3)c2cc1OC,37,102,96,100,91,97,90,72,35,99
O=C(O)/C=C/c1cc(Br)c(Br)c(Br)c1Br,98,–,–,103,89,103,99,39,–,108
CC(C)(C)n1nc(Cc2cccc3ccccc23)c2c(N)ncnc21,49,103,101,99,94,92,100,103,95,104
NC(=O)Nc1sc(-c2ccc(F)cc2)cc1C(N)=O,5,105,78,102,75,89,63,101,73,–
NC(=O)c1cccc(-c2cc(Nc3ccc(OC(F)(F)F)cc3)ncn2)c1,7,–,97,–,–,–,–,–,–,–
Cn1sc(=O)n(Cc2ccccc2)c1=O,83,83,91,93,76,95,88,–,–,–
CCN(CC)CCNC(=O)c1c(C)[nH]c(/C=C2\C(=O)Nc3ccc(Cl)cc32)c1C,5,–,–,98,78,33,6,98,58,–
N#C/C(=C\c1ccc(O)c(O)c1)C(=O)NCc1ccccc1,1,100,–,–,–,–,–,–,–,127
CC(C)(C)c1nc2c3ccc(F)cc3c3c(=O)[nH]ccc3c2[nH]1,42,99,–,–,73,34,24,49,44,–
CC(C)c1nn(-c2c(Cl)cccc2Cl)c2nc(Cc3ccc(OCCO)cc3)[nH]c(=O)c12,61,88,37,83,43,105,61,100,92,101
O=c1cc(N2CCOCC2)oc2c1ccc1ccccc12,93,99,93,97,97,93,101,98,85,–
CCCC(=O)Oc1ccc2[nH]c(C(=O)c3cc4ccccc4[nH]3)cc2c1,54,104,103,103,87,92,91,102,107,126
O=S(=O)(NCCNC/C=C/c1ccc(Br)cc1)c1cccc2cnccc12,57,–,–,–,–,–,–,–,–,–

Compound,residual activity [1] [%],residual activity [2] [%],residual activity [3] [%],residual activity [4] [%],residual activity [5] [%],residual activity [6] [%],residual activity [7] [%],residual activity [8] [%],residual activity [9] [%],residual activity [10] [%]
Nc1n[nH]c2nc3ccccc3nc12,72,–,–,94,82,98,83,99,68,–
O=c1cc(N2CCNCC2)oc2c(-c3ccccc3)cccc12,8,99,85,91,93,98,93,99,95,–
CN([C@@H](Cc1ccc(OS(=O)(=O)c2cccc3cnccc23)cc1)C(=O)N1CCN(c2ccccc2)CC1)S(=O)(=O)c1cccc2cnccc12,124,–,86,–,–,–,–,100,99,–
CSc1nc(-c2ccc(F)cc2)c(-c2ccnc(NC(C)c3ccccc3)c2)[nH]1 (stereo not drawn),87,94,84,91,87,92,93,–,87,101
O=C1Nc2ccc(Cl)cc2/C1=C/c1cc(Cl)c(O)c(Cl)c1,71,–,–,100,69,88,94,94,92,96
Nc1ncnc2c1c(-c1ccc(Oc3ccccc3)cc1)cn2C1CCCC1,27,104,103,93,90,87,57,97,93,109
COc1cc2c(cc1OC)-c1n[nH]c(Nc3cccc(F)c3)c1C2,5,–,105,–,–,–,–,–,–,117
COc1ccc(Cl)cc1NC(=O)Nc1cc(C)nc2ccccc12,134,–,–,94,86,99,98,–,–,–
CCOC(=O)c1c(C)[nH]c(/C=C2\C(=O)Nc3ccccc32)c1C,91,92,97,93,89,89,97,–,–,–
CCCCc1c(-c2ccc(O)cc2)[nH]c2nccnc12,36,–,–,91,90,99,62,100,86,50
COc1ccc(CNC(=O)Nc2ncc([N+](=O)[O-])s2)cc1,–,–,–,–,78,–,–,–,–,–
O=C1C(Cl)=C(N2C(=O)CCC2=O)C(=O)c2ccccc21,98,–,–,–,88,–,–,100,90,100
CCN1/C(=C/C(C)=O)Sc2ccc(OC)cc21,–,–,–,–,–,82,58,–,–,–
NCCNc1ncc(C(N)=O)c(Nc2cccc(C(F)(F)F)c2)n1,20,–,–,–,–,–,–,–,–,6
O=C1Cc2c([nH]c3ccc(Br)cc23)-c2ccccc2N1,36,–,–,–,–,97,81,99,91,72
O=c1c(-c2ccc(F)cc2)c(-c2ccncc2)[nH]n1-c1ccc(Cl)cc1,–,–,–,–,–,–,–,–,–,41
O=C(c1ccccc1)c1ccc(N2CCOCC2)cc1O,95,–,–,100,94,89,98,–,–,124
O=C1NC(=O)C(c2cn(CCCn3ccnc3)c3ccccc23)=C1Nc1ccccc1,36,–,–,–,–,75,32,–,–,105
O=c1cc(N2CCOCC2)oc2c(-c3ccccc3)cccc12,–,–,–,–,–,–,78,–,–,–
O=C1Nc2ccccc2/C1=C\c1c(Cl)[nH]c2ccccc12,–,–,–,100,83,99,85,99,80,–
Fc1ccc(-c2nc3n(c2-c2ccncc2)CCS3)cc1,–,–,93,–,79,–,–,–,–,–

Compound,residual activity [1] [%],residual activity [2] [%],residual activity [3] [%],residual activity [4] [%],residual activity [5] [%],residual activity [6] [%],residual activity [7] [%],residual activity [8] [%],residual activity [9] [%],residual activity [10] [%]
O=C(NC(NC(=S)Nc1ccc(F)c([N+](=O)[O-])c1)C(Cl)(Cl)Cl)C(c1ccccc1)c1ccccc1 (stereo not drawn),–,–,92,–,98,98,91,90,87,–
NC(=O)c1ccc(-c2nc(-c3ccc4c(c3)OCCO4)c(-c3ccccn3)[nH]2)cc1,–,–,–,91,95,–,–,93,100,–
CN(C)S(=O)(=O)c1ccc2c(c1)/C(=C/c1cc3c([nH]1)CCCC3)C(=O)N2,–,20,8,34,14,85,93,–,–,97
O=C1NC(=O)C(c2cn(CCCO)c3ncccc23)=C1c1cnccn1,84,–,–,–,–,–,–,–,–,93
CC(C)[C@H](CO)Nc1nc(Nc2cc(N)cc(Cl)c2)c2ncn(C(C)C)c2n1,18,–,–,–,–,96,62,–,–,–
Nc1nccc(-c2c(-c3ccc(F)cc3)ncn2C2CCNCC2)n1,54,–,–,–,70,–,–,–,–,–
Oc1cccc(-c2nc(N3CCOCC3)c3oc4ncccc4c3n2)c1,-1,–,–,–,–,–,–,–,98,131
N#Cc1c(NC(=O)c2cccc3ccccc23)sc2c1CCCC2,–,–,–,–,92,–,92,–,–,–
COc1ccc(COc2ccc(Cc3cnc(N)nc3N)cc2OC)cc1,111,–,–,–,–,–,–,–,–,118
O=C(CCCc1ccc(-c2ccccc2F)cc1)Nc1ccc(O)cc1,–,–,–,106,100,100,108,109,106,100
N#C/C(=C1/Nc2ccccc2S1)c1ccnc(NCCc2cccnc2)n1,78,–,–,–,–,–,–,97,71,–
c1ccc(-c2cnc(Nc3ccc(OCCN4CCCC4)cc3)s2)cc1,10,–,–,–,–,–,–,–,–,129
Cn1c2ccccc2c2c3c(c4c5ccccc5n(CCC#N)c4c21)CNC3=O,24,–,–,–,–,6,14,–,–,3
Nc1ncnc2c1cnn2-c1ccccc1,138,–,–,–,97,97,100,–,97,–
O=C(Nc1nc2ccccc2n1CCN1CCOCC1)c1cccc([N+](=O)[O-])c1,73,–,–,79,74,83,88,–,–,123
COc1cc2nccc(Oc3ccc(NC(=O)Nc4cc(C)on4)c(Cl)c3)c2cc1OC,–,98,–,99,–,81,73,105,98,–
COc1cc2ncnc(Nc3cccc(Cl)c3)c2cc1OC,–,101,108,104,–,–,–,109,82,121
Cc1cc(C)c(/C=C2\C(=O)Nc3ccccc32)[nH]1,–,104,–,–,–,69,47,–,–,–
COc1ccc(-c2cnc3c(-c4ccsc4)cnn3c2)cc1,2,–,–,–,–,95,96,–,–,127
CC(C)N(CCC(=O)c1ccc2ccccc2c1)Cc1ccccc1,–,–,–,–,85,–,–,–,–,127
